Assay outcomes deposited in PubChem BioAssay by National Center for Advancing Translational Sciences (NCATS).
MCF10A rerep = A quantitative high throughput screen for small molecules that induce DNA re-replication in MCF 10a normal breast cells; Potency, µM (highest dose often 46.1 µM), without a hit: at the highest dose activity, positive = re-replication, hits mostly activators; MCF 10A DNA re-replication, Hoechst nuclear intensity, 48 h; 350,000 tested, 2.9% active; further: potency means the concentration at half of the fitted maximal effect; % of control where 0% means no effect; nearly all actives have a fitted effect of over 50% in size
KB-V1 cytotox = qHTS assay for MDR1-selective chemotherapeutics: Primary screen using the drug-selected MDR subline cells KB-V1. KB-V1 MDR cells viability, CellTiter-Glo, 72 h. Potency, µM (highest dose often 46.1 µM), hits mostly cytotoxic. 400,000 tested, 3.4% active; further: potency means the concentration at half of the fitted maximal effect; on the % scale 0 is the no-effect control and ±100 the full control effect; nearly all actives have a fitted effect of over 60% in size
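KB-V1 cells (P-gp-expressing MDR subline of KB-3-1) in phenol-red-free DMEM with 10% FBS were exposed to library compounds over a concentration series for 72 h at 37 degrees C. Viability read by CellTiter-Glo luminescence; concentration-effect curves fitted after normalization.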
D3 antag = qHTS of D3 Dopamine Receptor Antagonist: qHTS; D(3) dopamine receptor (Homo sapiens), P35462; D3R cells, DiscoveRx beta-arrestin luminescence, antagonist mode; stronger effect = lower value; max response, negative = inhibition, %; 360,000 tested, 2.5% active; AID 652054, 2013; in the data active means max response below about -50%; inconclusive means no clear call, values can overlap the other calls; further: on the % scale 0 is the no-effect control and ±100 the full control effect
Target sequence (P35462 whole entry, looked up): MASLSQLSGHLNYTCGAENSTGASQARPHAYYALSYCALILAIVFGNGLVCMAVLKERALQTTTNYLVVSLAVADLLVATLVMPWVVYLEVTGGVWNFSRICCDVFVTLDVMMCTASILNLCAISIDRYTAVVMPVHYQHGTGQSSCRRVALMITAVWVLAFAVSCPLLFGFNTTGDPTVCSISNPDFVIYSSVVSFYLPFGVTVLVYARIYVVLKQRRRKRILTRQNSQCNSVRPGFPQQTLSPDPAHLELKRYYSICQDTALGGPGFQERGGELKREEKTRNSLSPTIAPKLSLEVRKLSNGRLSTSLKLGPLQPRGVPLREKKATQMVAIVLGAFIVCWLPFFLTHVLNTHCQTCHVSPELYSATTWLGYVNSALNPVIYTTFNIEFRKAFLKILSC
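Cells expressing the human receptor were seeded at 1500 cells/well, incubated overnight at 37 degrees C in 5% CO2, then exposed to library compounds with dopamine controls for 90 minutes at 37 degrees C before luminescent detection.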
D3 ag = qHTS of D3 Dopamine Receptor Agonist: qHTS. max activation, %. 410,000 tested, 0.58% active. D3R DiscoveRx beta-arrestin cells, luminescence, 90 min. D(3) dopamine receptor (Homo sapiens), P35462; in the data active means max activation above about 30%; further: 0% is about no effect
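Agonist-mode cell screen: cells plated at 1500/well and incubated overnight at 37 °C, then exposed to library compounds for 90 min at 37 °C. Detection reagent was added for 30–60 min at room temperature, and luminescence was read.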
KB-3-1 tox = qHTS assay for MDR1-selective chemotherapeutics: Primary screen using the parental adenocarcinoma cell KB-3-1 | 400,000 tested, 1.4% active | KB-3-1 viability, CellTiter-Glo ATP luminescence, 72 h | Potency, µM (doses to about 46.1 µM), hits mostly cytotoxic; further: potency means the concentration at half of the fitted maximal effect; on the % scale 0 is the no-effect control and ±100 the full control effect; nearly all actives have a fitted effect of over 60% in size
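72 h, 37 °C compound treatment of KB-3-1 parental cells; CellTiter-Glo added, 10 min, luminescence read. Data corrected against DMSO-only plates and normalized before curve fitting.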
SW480 rerep = A quantitative high throughput screen for small molecules that induce DNA re-replication in SW480 colon adenocarcinoma cells; SW480 DNA re-replication, Hoechst DNA content imaging, 48 h; Potency, µM (top dose mostly 46.1 µM), without a hit: at the highest dose re-replication activation, actives largely listed as activators; 340,000 tested, 1.8% active; further: potency means the concentration at half of the fitted maximal effect; % of control where 0% means no effect; nearly all actives have a fitted effect of over 55% in size
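Hoechst fluorescence of nuclei (405 nm excitation, 500-530 nm emission) measured by plate-scanning imager after 48 hr compound exposure at 37 C; re-replication scored as increased number of nuclei with elevated intensity.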
Numbers without * were called inactive; i = inactive; ? = inconclusive; . = not tested or not shown; [ ] = dose if it differs, or a comment. Shown are actives, neighbours in structure and some others; about 8.9% of the full set was active somewhere. Unless noted, the call rests on the fitted dose curve; in most records, active means well fitted curve in the direction sought with a large enough effect; inconclusive means small, poorly fitted or top-dose-only effect, or another doubt; inactive means no such curve, though single readings can be large; an effect the other way counts as inactive or inconclusive.

SMILES	MCF10A rerep	KB-V1 cytotox	D3 antag	D3 ag	KB-3-1 tox	SW480 rerep
Nc1c(C(=O)Nc2ccc(OC(F)(F)F)cc2)sc2nc3c(cc12)N1CCC3CC1	.	.	.	-3.3	.	.
O=C(/C=C/c1ccc2c(c1)OCO2)c1c(O)n(CCC2=CCCCC2)c(=O)[nH]c1=O	1.84µM*	7.31µM*	-6.2	1.4	?	-0.1%
CN(C)CCN=Cc1c(O)n(C2CCCCCC2)c(=O)[nH]c1=O	18.3%	i	4.2	5.2	i	-1.5%
CCN[C@@H](C)Cc1ccccc1	.	.	.	6.1	.	.
COc1ccc(-[n+]2c(-c3ccccc3)cc(-c3ccc(C)cc3)cc2-c2ccccc2)cc1	?	i	9.3	-3.9	2.59µM*	?
CCCC(=O)OC(C(Cl)(Cl)Cl)P(=O)(OC)OC (configuration not stated)	26.5%	.	.	-20.0	.	0.3%
Cc1nnc2n1-c1sc(CCC(=O)N3CCOCC3)cc1C(c1ccccc1Cl)=NC2	.	.	.	0.1	.	.
CCOC(=O)C1(c2ccccc2)CCN(CCC(=O)Nc2ccc(OC)cc2)CC1	.	i	-11.3	3.0	i	.
Cc1cccc(-c2nc(CN3C(=O)CN=C(c4ccccc4)c4ccccc43)c(C)o2)c1	.	i	.	8.3	i	.
CCOC(=O)CSc1nn(-c2ccccc2)c(=S)s1	6.9%	i	-20.2	-3.9	i	-7.3%
CC(=O)c1ccc(NC(=O)c2sc3nc4c(cc3c2N)N2CCC4CC2)cc1	.	23.1µM*	.	6.1	?	.
CN1/C(=C\C=C2C(=O)NC(=O)NC2=O)C(C)(C)c2ccccc21	12.3%	?	0.9	0.7	5.17µM*	7.7%
CCOC(=O)c1c(N)n(CCCOC(=O)c2ccco2)c2nc3ccccc3nc12	?	?	-9.6	0.8	11.6µM*	?
COc1ccc(CN2CC=C(c3ccc(F)cc3)CC2)cc1Br	?	?	-68.1*	-23.6	?	1.3%
Cc1ccsc1C(=O)C1CCCN(Cc2cc(C(C)C)n[nH]2)C1 (configuration not stated)	-3.7%	?	-80.8*	-26.3	i	-40.3%
CC[C@H]1C[C@@H]2C[C@H]3c4[nH]c5ccc(OC)cc5c4CCN(C2)[C@@H]13	.	.	.	1.8	.	.
CN1C(=O)C(=Cc2ccccc2OCc2ccc(Cl)cc2)C(=O)N(C)C1=O	-0.1%	i	14.5	0.1	i	-2.7%
COc1ccc(C2=CC(c3ccc4c(c3)OCO4)c3c(c4ccccc4oc3=O)O2)cc1OC (configuration not stated)	2.59µM*	2.59µM*	-12.4	6.6	2.91µM*	6.51µM*
CC(C)OC(=O)c1c(N)n(Cc2ccco2)c2nc3ccccc3nc12	-3.7%	i	14.2	1.6	i	15.1%
CCC(=O)C(CC(C)N(C)C)(c1ccccc1)c1ccccc1 (configuration not stated)	.	.	.	-26.2	.	.
COc1ccc2c(c1OC)CN1CCc3cc4c(cc3C1C2)OCO4 (configuration not stated)	8.6%	i	-105.6*	-1.6	?	7.7%
COC(=O)C1=C(c2ccc(-c3ccccc3)c(F)c2)C[C@@H]2CC[C@H]1N2C(=O)N1CCC(O)CC1	17.7%	i	-19.3	9.7	i	-6.8%
CC1=CC2OC3CC4OC(=O)C=CC=CC(C(C)O)OCC(O)C5(C)OC5C(=O)OCC2(CC1O)C4(C)C31CO1 (configuration not stated)	16.0%	?	-17.7	-5.9	0.0146µM*	15.1%
COc1ccc(CCNC(=O)N2c3ccccc3Sc3ccccc32)cc1	16.4µM*	?	?	3.3	?	24.3%
C=CC[N+]1(C)CCC23c4c5ccc(O)c4O[C@H]2C(=O)CC[C@@]3(O)C1C5 (some centres not stated)	0.3%	.	.	.	.	10.4%
SMILES	MCF10A rerep	KB-V1 cytotox	D3 antag	D3 ag	KB-3-1 tox	SW480 rerep
Cc1ccccc1OCC(=O)N1CCN(CCc2ccccn2)CC1	.	i	.	-1.4	?	.
C[n+]1c(-c2ccccc2)cc(CCCCc2cc(-c3ccccc3)[n+](C)c(-c3ccccc3)c2)cc1-c1ccccc1	?	i	-73.5*	-21.6	?	3.5%
CC(C)CCC(=O)OC1CCC2C3CCC4=CC(=O)CC[C@]4(C)C3CC[C@]12C (some centres not stated)	?	.	.	.	.	1.4%
CCOC(=O)c1cccc(C2=C(CNC(=O)c3nccs3)[C@H]3CC[C@@H](C2)N3Cc2ccccc2)c1	.	?	-57.0*	-16.7	i	.
COC(=O)C1=C(c2ccc(-c3ccccc3)c(F)c2)C[C@@H]2CC[C@H]1N2C(=O)NC1Cc2ccccc2C1	-43.7%	i	2.9	-3.6	?	3.66µM*
Cc1ccc(-c2csc(NC(CO)c3nc4ccccc4n3CCOCCO)n2)cc1 (configuration not stated)	?	i	-13.6	-8.3	i	7.8%
CC(C)C[C@H]1C(=O)N2CCC[C@H]2[C@]2(O)O[C@](NC(=O)[C@@H]3C=C4c5cccc6[nH]cc(c56)C[C@H]4N(C)C3)(C(C)C)C(=O)N12	3.3%	i	-75.8*	-8.7	i	?
CCOC(=O)c1ccc(NC(=O)c2cccn(Cc3ccc(C)cc3)c2=O)cc1	.	i	.	-5.8	?	.
C[C@H]1COC(=O)[C@H](Cc2ccc(F)cc2)CC/C=C/C[C@@H](CC(=O)N(CCO)Cc2ccccc2)C(=O)N1	?	i	24.2	2.0	i	-9.4%
COc1ccc(C(=O)C2CCCN(Cc3ccc(C)s3)C2)c(OC)c1 (configuration not stated)	-0.1%	?	-68.9*	-16.3	i	0.7%
[O-]c1ccccc1-[n+]1c(-c2ccccc2)cc(-c2ccccc2)cc1-c1ccccc1	?	i	-14.3	-0.8	11.6µM*	2.7%[9.22 µM]
COc1ccc(CC(=O)N2C[C@H]3C[C@@H](C2)c2cccc(=O)n2C3)cc1	-6.6%	i	18.8	-22.3	i	-3.5%
CC1(C)c2[nH]c3ccccc3c2C[C@@H]2C(=O)N(Cc3ccccc3F)C(=O)N21	?	?	.	.	?	-3.2%
